# Test results from the supplement of paper PMC10681739.
# ± gives the standard deviation of the averaged measurements. In all, about 4,000 sequences were measured (“arbitrary fluorescence units”: median about 830, highest 2% from about 6,500 on). The sample holds the highest values, similar sequences and a random draw of the others, so the mix is not that of the screen.
# Target: RUNX1 (UniProt Q01196)
# Assay: RUNX1 binding intensity (PBM fluorescence), RUNX1 alone (arbitrary fluorescence units); higher = stronger binding
# Settings: RUNX1 concentration 2 nM; ETS1 concentration 0 nM
# Protocol: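 gcPBM on 36-bp genomic-derived probes (partner site mutated) containing one RUNX1 site and no ETS1 site. Recombinant human RUNX1 (2 nM) was incubated alone or with ETS1 (25 nM) and detected by anti-RUNX1 antibody fluorescence. Values are medians over 4 replicate spots (not normalised). The probes sit in constant array flanks that are not printed.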
# Chain of RUNX1 (Q01196 whole entry): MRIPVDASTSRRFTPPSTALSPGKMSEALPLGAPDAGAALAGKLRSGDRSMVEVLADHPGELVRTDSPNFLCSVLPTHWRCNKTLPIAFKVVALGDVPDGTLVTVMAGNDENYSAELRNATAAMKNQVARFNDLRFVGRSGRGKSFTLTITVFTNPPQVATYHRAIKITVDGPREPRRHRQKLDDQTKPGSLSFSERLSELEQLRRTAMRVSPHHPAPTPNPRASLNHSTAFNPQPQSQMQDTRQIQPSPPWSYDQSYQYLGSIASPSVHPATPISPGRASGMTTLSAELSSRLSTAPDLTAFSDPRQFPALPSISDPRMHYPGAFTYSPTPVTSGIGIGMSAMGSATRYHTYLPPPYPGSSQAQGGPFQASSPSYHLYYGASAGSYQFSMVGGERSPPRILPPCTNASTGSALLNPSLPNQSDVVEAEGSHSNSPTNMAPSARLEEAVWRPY
row,Sequence,RUNX1 binding intensity
1,ATTTCCATTTACGGACTCTTCTCCTGCCCGCAGGGC,1020
2,GGAGGAAGGCAGCAAAGAAAGAGGTGGTTTCGGCAC,783
3,TGCTTCCCTTCAGTGCCGACAGCGAAAACCGCTGCC,795
4,CCTTTGTTGTGGTTTTTGCAGAAAGAGAAGGGTTAG,10600 ± 540
5,GCCGATGAGGAGGTGAGGGCCAACCACACTGCTCAG,870
6,CATGAGAAACACCCTGCCCAACCACCTGACTACAAG,1080
7,GGTCTGGAGGACGTTTGCAGCTGCTGTGGGTGGTGG,787
8,TTCTGTGGGGACAATTAGGGTTTCTGGGTTTTCTGA,865
9,GCCCCTCTTTCTGACTCACACAACCGCCTCTAGTCT,1540
10,GTCGCCGGGATCACCGCAAACGCTTGCTGCTTGCGC,1190
11,AGAGTCTTTTTTACTGAGCGTTTGCGGTTTTGACTT,8560
12,TTTGTTGTTCAGGGTGCGAGGCGGCCGCAGCTTCCA,936
13,AGTGCTGTGGTTTGACTTTGTTTTTACTGTAGCCAG,1880
14,CTACCGGGAGTGCGGGTCGCGCTTCAGGCGGCGTCC,724
15,TCCTGTGGCTTTGGGGTTCCTTGTTGCCTGGGCTGG,1110
16,CTTCTTGCTGCTGAGACTGATACAGCCCGCAAAGCT,816
17,GGCGCCTCTTTGCGCCCCCGCCCACAATCGAGCGCA,826
18,GACGCAGCATGAGGTGGAGGTGTAGAATGTGGTGCT,760
19,ACCTGATGCCGGGGCACCGCCAGATGTGGCCACGAG,872
20,AGTTGCATACGCGGTATTGGGCAGGCAATGGCAGGG,738
21,CATTCATGTGGCTTATAGGCACACCCTGCCTGCCTA,824
22,TCGCCCGCCGCTTCATGTCGCGGCGCCGCAGAGGCC,781
23,ATGTTAACACCCTGCCATGAAAACCGCAAGAAGGGC,11200
24,TTGCCGTAACCACTTTATCCACCTCCTTTTTCACGA,2720
25,CGGCCCCCGGGGTGGTTAGCGCTTACGGGGTCGAAG,714
26,TTGTGGTAGGGAAATCCACTTACCCCCTCCTCATGT,808
27,AACTTGTGGGGTTTTCTTCTGATCTTGCTCCCCGCT,998

row,Sequence,RUNX1 binding intensity
1,TGTGGCAACCACAGCCCCAAAACAAAGAGGAGACAC,1040
2,GGTGGACCTGTGGTTTGCAACACAGAAAGAGACTAT,1640
3,CCCCTTGCCGTTCTCCGAAAGTGCGCGGGTTGGAGC,868
4,TGAAGGCAATTGACGAACACGTGACGCGGTCGGGCG,721
5,CACCTTTGTTGTGGTTTGTAAACGGAGACAAAAACA,1460
6,AGGCTTTGCTGCCACAAACTTTCGTGCCACGAACCT,779
7,TACCTAGACCCTTGCCGCCCTTACCGCGGCCAGACA,901
8,CCGAGTGGCGGTTGTTTCAAGATGGCGGAGGTGGCA,789.5 ± 6.2
9,GTAGTAAGTTGTGGTTAAAAGAGAGGACGTTCAGAG,7590
10,CGTTTACTGTGGCTGCAGCTCTCCCCACCCACACAC,979
11,GAAACCACAACCTACCCCAGCCTTACTTTCGGGCGC,3300
12,TTACAGGGGCCGGGAGTGGCCTGCGGGCGGAGAAGT,738
13,TCAAGAAAACAGTAAACTCTCAAAACCAAGTTCTGA,736
14,TTGATAGCAAACCACACTCGGCACAGAAAGGAGAAC,1020
15,GAGGCGTTGCCGCCTCCTTTTCGCGGTTGCCTTCTC,988
16,AATTAAATTGTGGTAGATAGTAAAAGGACGTAGTTA,943
17,AGCTGAGGTCGCGGTGCAGCAGCAGCAAACGTGATA,1010
18,CCGGGACCGCGGCTTGGGCTCACGGCCACTGCCGAC,703
19,AGCACCACATTCTACACCTCCACCTCATGCTGCGTC,1180
20,TTTAATTCTGTGGTTAGAAGTAAAAGGACGTAAAGG,3370
21,CCACTAGCAGCAAAACGGGCCGAGGGACCGCAAGCA,821
22,ACTTGACTGCCTGTGGGGTGTGTGGTGTCTGCACTT,822
23,TTGCACTCTGCGGGGACGGGAGAAGGAACGAAAAAT,805
24,CTCAGCCCACCGCTGCGCGGCCGAAAGTCGGAGGTT,760
25,ACTCTGCGGCCCAGCTGCTTCTGTGCACAGGCAATA,791
26,AGATTCTAGGCAGTGTCTGTAGCCGCAGCTGAGGGT,736
27,GGTGGACCTGTGGTTTGCAACACAGAAAGAGGTGGC,1580

row,Sequence,RUNX1 binding intensity
1,CCATTCTTACGGTGGAGATGGCTGCGGCCGTGGCGG,815
2,GCAATCTTGACCACAACATGGAGACAGGCAATCAAA,1540
3,TCAGAACTTGGTTTTGAGAGTTTACTGTTTTCTTGA,785
4,GTTTTCAAGGCAGCAAGTGGCTGTGGTGGCACGGAG,837
5,CCAGCATGTGGGCTCTGAACCTGAAGCAACAGGCTC,796
6,AACTGGGCTGAAAGAACGGCTAACCGCAAGCTGCCG,13200
7,GGTGTTACACCGCAGCCTTCCATGAAGGGGCAGGGG,1220
8,TCCTCCGTTCCCGTAGTTCCGAGTTGCGGTTTCTCC,7620
9,TTTGCACACATGCTGGCCTCCGCCTGACCACCTCCT,985
10,TGTTACCACTGTTAGACTAGAGAGCATGCTGTTGTT,841
11,AGCCGTGGTCAGCAGCAGCACGACTGCCGCCTCCGC,770
12,GAGTGGGCGGTAACTCGCAGGCCGAACGTGACGCAA,740
13,GCCGTGAATGCGGGCTCTCCTGCCGTAAGCTGCCCC,824
14,AGCGCCACCGCAGTGATGCAAGTCGGCAGTTGTAGT,926
15,CTGCCTGCCCCACAGCATGCAGGGACAGGCAGTGGG,633
16,CTGGAACCGCAGGATCCTTGCTGCGTCCTCTCGGTC,2340
17,TCGTGAAAAAGGAGGTGGATAAAGTGGTTACGGCAA,779
18,GTAGCCGGGTGTTACGGAGCGCTGCGGGCAAAGCAG,671
19,ACGTCTGTTTACTGTGATTGAAACCGCAAGAAGAAG,9630
20,CCTAAGTAACCACATTCTCGCTTGCTCCTTCCACAC,3680
21,CACCTCCCACTCACCACAGAGTTTCATGGTGTTTTA,1090
22,TAGGTCTGTGGGTGACGTCTGTTTACTGTGATTGAA,842
23,GACAACCTACCACAGCCTTCCTTTCGGGCGCTCAGG,1040
24,GTGACCACTGCCTAGTTACTGCCAGCTGAACGAAGG,729
25,GCAACCGCACTCCGAAAGCTCTGGGCCTGAAGAGTC,943
26,TGACGGCTGCACGGGCGCAGCGGCGGCCCGCAGGGG,736
